Results taken from PubChem BioAssay (Tox21).
Records with an inconclusive call do not appear. Calls of active or inactive are those of the source. Unless noted, calls come from the whole dose curve; as a rule, active = well fitted curve in the direction sought with a large enough effect in the repeat runs; inconclusive = weak or mixed curves; inactive = no such curve, though single readings can be large; an effect the other way counts as inactive or inconclusive.

Legend:
[1] = qHTS assay for small molecule agonists of the p53 signaling pathway (AID 651631; calls by dose curve; note: nearly all actives have a fitted effect of over 15% in size)
Summary of the method: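 p53RE-bla HCT-116 cells; compounds 16 h, 37 °C; LiveBLAzer B/G FRET substrate 2 h RT; fluorescence intensity read-out, qHTS format.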

[2] = qHTS assay for small molecules that induce genotoxicity in human embryonic kidney cells expressing luciferase-tagged ATAD5 (AID 651632); note: nearly all actives have a fitted effect of over 15% in size
Summary of the method: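 ATAD5-luc HEK293T, 2,000 cells/well; cpd or DMSO pin-transferred; 16 hr, 37C/5% CO2; Amplite 30 min RT; luminescence.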

[3] = qHTS assay for small molecule agonists of the p53 signaling pathway - cell viability (AID 651633; calls by dose curve;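 note: p53RE-bla HCT reporter cells with a stable beta-lactamase p53 reporter; series mostly up to about 83 µM; nearly all actives have a fitted effect of over 30% in size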)
Summary of the method: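 p53RE-bla cells were treated with compound for 16 hours at 37 C. Cytotoxicity was then measured as CellTiter-Glo luminescence after 30 min at room temperature.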

[4] = qHTS assay for small molecules that induce genotoxicity in human embryonic kidney cells expressing luciferase-tagged ATAD5 - cell viability (AID 651634; calls by dose curve; note: nearly all actives have a fitted effect of over 25% in size)
Summary of the method: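 Fluorescence from CellTiter-Fluor, reporting protease activity within live cells, served as the viability read-out. HEK293T cells carrying luciferase-tagged ATAD5 had been treated with compound for 15.5 hr at 37C.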

[5] = qHTS assay for small molecule disruptors of the mitochondrial membrane potential - cell viability (AID 720634; calls by dose curve;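 note: human HepG2 liver cancer cells; series mostly up to about 83 µM; nearly all actives have a fitted effect of over 20% in size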)
Summary of the method: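 Cells: HepG2, 2,000/well, attached overnight. Compound 1 hr, 37 C/5% CO2. +m-MPI dye, +CellTiter-Glo 30 min RT. Readout: luminescence (ATP).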

[6] = qHTS assay to test for compound auto fluorescence at 590 nm (red) in HepG2 cells (AID 720674)
Summary of the method: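 Fluorescence at 590 nm emission following 540 nm excitation was recorded from HepG2 wells one hour after compound transfer, with DMSO-only wells as vehicle and Rose Bengal sodium equivalency as the scale.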

[7] = qHTS assay to test for compound auto fluorescence at 535 nm (green) in HepG2 cells (AID 720675)
[8] = qHTS assay to test for compound auto fluorescence at 460 nm (blue) in HEK293 cells (AID 720678)
Summary of the method: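 Cells were seeded and left to adhere for 4-5 hr at 37C. Compounds were then pin-transferred. After an overnight incubation at 37C under 5% CO2, intrinsic fluorescence at 405/460 nm was measured and referenced to triamterene.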

[9] = qHTS assay to test for compound auto fluorescence at 590 nm (red) in HEK293 cells (AID 720679)
Summary of the method: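 Each well held 2,000 HEK293 cells in medium containing 10% dialyzed FBS. Following 4-5 hr attachment at 37C, 23 nL test compound or DMSO was added; plates sat overnight, and red fluorescence (540/590nm) was recorded.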

[10] = qHTS assay to test for compound auto fluorescence at 535 nm (green) in HEK293 cells (AID 720680)
[11] = qHTS assay to test for compound auto fluorescence at 460 nm (blue) in HEK293 cell free culture (AID 720681)
Summary of the method: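 Compounds were added to cell-free DMEM with 10% FBS and fluorescence read directly. The blue channel used 405 nm excitation and 460 nm emission, with triamterene as the reference fluorophore.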

[12] = qHTS assay to test for compound auto fluorescence at 590 nm (red) in HEK293 cell free culture (AID 720683)
Summary of the method: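 Cell-free wells of DMEM with 10% FBS received compound, and intrinsic fluorescence was read at excitation/emission 540/590 nm. Values expressed as equivalence to Rose Bengal sodium.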

[13] = qHTS assay to test for compound auto fluorescence at 590 nm (red) in HepG2 cell free culture (AID 720684)
Summary of the method: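 Compounds are added to culture medium (MEM, 10% FBS) lacking cells, then fluorescence is read at excitation 540 nm, emission 590 nm, with Rose Bengal sodium as the equivalency standard.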

[14] = qHTS assay to test for compound auto fluorescence at 460 nm (blue) in HepG2 cell free culture (AID 720685)
Summary of the method: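 Compound (23 nL) or DMSO pinned into cell-free MEM with 10% FBS; blue fluorescence read at 405/460 nm excitation/emission, expressed as auto-fluorescence equivalency to triamterene.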

[15] = qHTS assay to test for compound auto fluorescence at 535 nm (green) in HepG2 cell free culture (AID 720686)
[16] = qHTS assay to test for compound auto fluorescence at 460 nm (blue) in HepG2 cells (AID 720687)
Summary of the method: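 HepG2 cells in MEM with 10% FBS, attached overnight at 37 C, were exposed to compound or DMSO for 1 hr at 37 C, 5% CO2. Blue fluorescence was read at 405/460 nm, with triamterene as reference fluorophore.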

[17] = qHTS assay for small molecule disruptors of the mitochondrial membrane potential (AID 720635)
Summary of the method: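 HepG2 cells exposed to compound 1 hr at 37C, then Mito-MPS dye 30 min. Ratio read of aggregate (540/590 nm) versus monomer (490/535 nm) fluorescence.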

[18] = qHTS assay to test for compound auto fluorescence at 535 nm (green) in HEK293 cell free culture (AID 720682)
Summary of the method: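 Cell-free medium (DMEM, 10% FBS) receives compound or DMSO by pintool. Plate read directly at Ex 485/Em 535 nm. Signal converted to fluorescein equivalency.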

[19] = biological target: Glucocorticoid receptor (Homo sapiens) (UniProt P04150); experiment: qHTS assay to identify small molecule agonists of the glucocorticoid receptor (GR) signaling pathway (AID 720691; active = well fitted activation curve with a large enough effect in the signal ratio in the repeat runs, not every such curve was filed as active; the % refers to the signal ratio)
Chain of Glucocorticoid receptor (Homo sapiens) (P04150 whole entry, looked up): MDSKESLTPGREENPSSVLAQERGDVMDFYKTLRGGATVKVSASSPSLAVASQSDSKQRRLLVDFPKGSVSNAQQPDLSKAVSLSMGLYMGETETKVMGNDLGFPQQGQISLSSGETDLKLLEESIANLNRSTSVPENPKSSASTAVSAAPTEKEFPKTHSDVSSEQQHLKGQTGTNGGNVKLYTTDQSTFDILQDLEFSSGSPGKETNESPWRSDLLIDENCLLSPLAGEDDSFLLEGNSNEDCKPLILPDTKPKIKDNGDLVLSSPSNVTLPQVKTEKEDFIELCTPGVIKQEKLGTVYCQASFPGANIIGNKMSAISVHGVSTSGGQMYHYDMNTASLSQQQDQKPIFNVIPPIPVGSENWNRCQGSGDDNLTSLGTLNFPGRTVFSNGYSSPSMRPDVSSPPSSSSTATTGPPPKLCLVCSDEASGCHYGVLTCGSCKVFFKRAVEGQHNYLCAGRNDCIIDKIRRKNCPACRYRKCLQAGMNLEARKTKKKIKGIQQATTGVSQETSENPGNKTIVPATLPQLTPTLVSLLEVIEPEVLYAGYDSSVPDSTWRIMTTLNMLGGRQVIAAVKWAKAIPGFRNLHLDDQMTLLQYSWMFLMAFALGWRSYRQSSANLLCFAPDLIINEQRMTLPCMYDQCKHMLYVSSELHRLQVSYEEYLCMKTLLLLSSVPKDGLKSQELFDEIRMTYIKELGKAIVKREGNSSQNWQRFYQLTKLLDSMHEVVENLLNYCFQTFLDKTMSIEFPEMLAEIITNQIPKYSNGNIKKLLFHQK
Summary of the method: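 Fluorescence intensity from LiveBLAzer B/G FRET substrate (2 h, room temperature) reports beta-lactamase expression driven by the glucocorticoid response element in GR-bla HeLa cells after 18 h compound exposure at 37 C.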

[20] = biological target: Glucocorticoid receptor (Homo sapiens) (UniProt P04150); experiment: qHTS assay to identify small molecule antagonists of the glucocorticoid receptor (GR) signaling pathway (AID 720692; active = well fitted inhibition curve with a large enough effect in the signal ratio in the repeat runs, not every such curve was filed as active; the % refers to the signal ratio; note: potency is the fitted concentration of half-maximal effect)
Summary of the method: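 HeLa GR-bla cells; cmpd + dex 5 nM final, 18 h 37 C; LiveBLAzer B/G FRET substrate 2 h RT; fluorescence intensity read. Antagonist mode, qHTS.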

Measured: Potency

Cc1cc(NS(=O)(=O)c2ccc(N)cc2)nc(C)n1
not listed: [17] | [18] | [19] | [20]
inactive: all other assays above

C1CSCCS1
not listed: [6] | [11] | [16]
inactive: all other assays above

CC1=CC(=O)CC(C)(C)C1=O
not listed: [9] | [17]
inactive: all other assays above

NNS(=O)(=O)c1ccc(Oc2ccc(S(=O)(=O)NN)cc2)cc1
not listed: [9] | [17] | [19] | [20]
inactive: all other assays above

CCCCCCCCCC/C=C/C#N
not listed: [8] | [11] | [19] | [20]
inactive: all other assays above

CC1(C)S[C@@H]2[C@H](NC(=O)C(C(=O)O)c3ccccc3)C(=O)N2[C@H]1C(=O)O (stereo not given in full)
not listed: [17]
inactive: all other assays above

CCN(O)CC
not listed: [6] | [8] | [16] | [19] | [20]
inactive: all other assays above

C[C@]12CCC(=O)C=C1CC[C@@H]1[C@@H]2CC[C@@]2(C)[C@H]1CC[C@]2(O)C(=O)CO
active: [20] 338 nM
not listed: [16] | [17] | [19]
inactive: all other assays above

CCC(=O)Nc1ccc(O)cc1
not listed: [8] | [16]
inactive: all other assays above

O=C(O[C@@H](C(=O)O)[C@@H](OC(=O)c1ccccc1)C(=O)O)c1ccccc1
not listed: [6] | [19]
inactive: all other assays above

C=C(C)C(=O)OCCOP(=O)(O)O
not listed: [8] | [9] | [11]
inactive: all other assays above

CC(C)OC(C)C
not listed: [17] | [19]
inactive: all other assays above

COC(=O)C(C)O (stereo not given)
not listed: [6] | [19] | [20]
inactive: all other assays above

CCOC(=O)NCCC[Si](OCC)(OCC)OCC
not listed: [17] | [20]
inactive: all other assays above
